PubChem BioAssay AID1159580 (chemical genetic matrix, 2015)
The whole screen tested about 5,500 compounds, of which about 2,000 (36%) were called active. Inconclusive results (about 18%) are left out. Cut-off read from the data, not from the text of the source: active = normalized growth mostly below about 0.91 (no sharp cut-off); inconclusive = no clear call, values can overlap the other calls; inactive = mostly above about 0.92. Some of the results follow.

Experiment: chemical genetic growth profiling, strain panel (AID 1159580);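 note: tested at 20 µM; growth read once vehicle control cultures reached saturation at 30 °C; 1 = growth at the plate median or of vehicle wells; lower values mean less growth of the strain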
Details: S. cerevisiae deletion strains, growth OD

Measured: normalized growth

O=c1cc(-c2ccc(O)cc2)oc2cc(O)ccc12
inactive: locus YAL021C, strain ccr4, hits give low values 0.967 | locus YAL026C, strain drs2, hits give low values 0.95 | locus YAL030W, strain snc1, hits give low values 0.959 | locus YBL061C, strain skt5, hits give low values 0.967 | locus YBR009C, strain hhf1, hits give low values 0.929 | locus YBR023C, strain chs3, hits give low values 0.958 | locus YBR171W, strain sec66, hits give low values 0.981 | locus YBR231C, strain swc5, hits give low values 0.974 | locus YBR279W, strain paf1, hits give low values 0.974 | locus YCL011C, strain gbp2, hits give low values 0.948 | locus YCL016C, strain dcc1, hits give low values 0.976 | locus YCL061C, strain MRC1, hits give low values 0.976 | locus YCL069W, strain vba3, hits give low values 0.969 | locus YCR088W, strain abp1, hits give low values 0.957 | locus YDL005C, strain med2, hits give low values 0.963 | locus YDL040C, strain nat1, hits give low values 0.968 | locus YDR001C, strain nth1, hits give low values 0.96 | locus YDR069C, strain doa4, hits give low values 0.949 | locus YDR137W, strain rgp1, hits give low values 0.925 | locus YDR159W, strain sac3, hits give low values 0.866 | locus YDR195W, strain ref2 0.963 | locus YDR297W, strain sur2, hits give low values 0.966 | locus YDR334W, strain swr1, hits give low values 0.954 | locus YDR335W, strain msn5, hits give low values 0.984 | locus YDR392W, strain spt3, hits give low values 0.853 | locus YEL003W, strain gim4, hits give low values 0.972 | locus YEL037C, strain rad23, hits give low values 0.952 | locus YEL061C, strain CIN8 (second series), hits give low values 0.949 | locus YER015W, strain faa2, hits give low values 0.973 | locus YER016W, strain bim1, hits give low values 0.976 | locus YER111C, strain swi4, hits give low values 0.961 | locus YER155C, strain BEM2 (second series), hits give low values 0.897 | locus YFR010W, strain ubp6, hits give low values 0.941 | locus YGL167C, strain pmr1, hits give low values 0.945 | locus YGL173C, strain kem1, hits give low values 0.972 | locus YGL227W, strain vid30, hits give low values 0.941 | locus YGL240W, strain doc1, hits give low values 0.958 | locus YGL253W, strain hxk2, hits give low values 0.98 | locus YHR013C, strain ard1, hits give low values 0.925 | locus YHR027C, strain rpn1, hits give low values 0.957 | locus YHR030C, strain SLT2, hits give low values 0.948 | locus YHR079C, strain IRE1, hits give low values 0.935 | locus YHR142W, strain chs7, hits give low values 0.935 | locus YJL092W, strain hpr5, hits give low values 0.97 | locus YJL095W, strain BCK1 (second series), hits give low values 0.968 | locus YJL095W, strain BCK1, hits give low values 0.969 | locus YJL115W, strain asf1, hits give low values 0.968 | locus YJL129C, strain trk1, hits give low values 0.915 | locus YJL154C, strain vps35, hits give low values 0.975 | locus YJL164C, strain tpk1, hits give low values 0.962 | locus YJL166W, strain qcr8, hits give low values 0.969 | locus YJL187C, strain SWE1, hits give low values 0.964 | locus YJR066W, strain TOR1, hits give low values 0.938 | locus YKL160W, strain elf1, hits give low values 0.973 | locus YKR026C, strain gcn3, hits give low values 0.945 | locus YKR091W, strain srl3, hits give low values 0.964 | locus YLL001W, strain dnm1, hits give low values 0.958 | locus YLL026W, hits give low values 0.96 | locus YLL041C, strain sdh2, hits give low values 0.976 | locus YLR027C, strain aat2, hits give low values 0.953 | locus YLR113W, strain HOG1, hits give low values 0.918 | locus YLR221C, strain rsa3, hits give low values 0.974 | locus YLR258W, strain gsy2, hits give low values 0.956 | locus YLR262C, strain YPT6 (second series), hits give low values 0.926 | locus YLR320W, strain mms22, hits give low values 0.937 | locus YLR342W, strain FKS1, hits give low values 0.954 | locus YLR357W, strain rsc2, hits give low values 0.944 | locus YLR370C, strain arc18, hits give low values 0.948 | locus YLR384C, strain iki3, hits give low values 0.961 | locus YML120C, strain ndi1, hits give low values 0.948 | locus YMR058W, strain fet3, hits give low values 0.965 | locus YMR125W, strain sto1, hits give low values 0.941 | locus YMR129W, hits give low values 0.966 | locus YMR205C, strain PFK2, hits give low values 0.922 | locus YMR231W, strain pep5, hits give low values 0.966 | locus YNL071W, strain lat1, hits give low values 0.972 | locus YNL183C, strain NPR1, hits give low values 0.924 | locus YNL209W, strain ssb2, hits give low values 0.973 | locus YNL248C, strain rpa49, hits give low values 0.971 | locus YNL322C, strain KRE1 (second series), hits give low values 0.956 | locus YNR049C, strain mso1, hits give low values 0.964 | locus YOR001W, strain rrp6, hits give low values 0.979 | locus YOR070C, strain gyp1, hits give low values 0.971 | locus YOR080W, strain dia2, hits give low values 0.968 | locus YOR083W, strain WHI5, hits give low values 0.982 | locus YOR106W, strain vam3, hits give low values 0.946 | locus YOR231W, strain MKK1, hits give low values 0.942 | locus YOR265W, strain rbl2, hits give low values 0.975 | locus YOR270C, strain vph1, hits give low values 0.833 | locus YOR290C, strain snf2, hits give low values 0.921 | locus YPL051W, strain arl3, hits give low values 0.984 | locus YPL078C, strain atp4, hits give low values 0.963 | locus YPL106C, strain sse1, hits give low values 0.937 | locus YPL240C, strain hsp82, hits give low values 0.955 | locus YPL256C, strain CLN2, hits give low values 0.944
